The assay addresses T1, GST-Nv-NF-kB (Cys allele) (Nematostella vectensis, UniProt E5G601 2-411).
T1 sequence: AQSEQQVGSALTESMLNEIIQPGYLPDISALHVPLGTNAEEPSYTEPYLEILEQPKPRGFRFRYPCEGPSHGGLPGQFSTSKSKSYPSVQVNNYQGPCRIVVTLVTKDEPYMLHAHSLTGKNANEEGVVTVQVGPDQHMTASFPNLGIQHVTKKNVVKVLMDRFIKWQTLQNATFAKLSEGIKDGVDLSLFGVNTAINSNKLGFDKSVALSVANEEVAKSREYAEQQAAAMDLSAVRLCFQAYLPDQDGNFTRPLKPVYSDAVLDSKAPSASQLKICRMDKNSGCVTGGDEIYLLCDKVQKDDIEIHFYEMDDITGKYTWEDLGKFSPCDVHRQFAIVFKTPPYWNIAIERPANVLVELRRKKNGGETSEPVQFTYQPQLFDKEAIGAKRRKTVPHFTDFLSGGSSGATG
Description: protein-binding microarray (PBM); PBM: ~300 nM protein, 6 mM HEPES pH 7.8, 80 mM KCl, 0.5 mM EDTA, 0.5 mM EGTA, 6% glycerol, 35 ng/ul poly-dIdC, 1% milk, 1 h, room temperature; Ap Aiptasia and Nv Nematostella (sea anemones) / Co Capsaspora / Aq Amphimedon (sponge) / Dm Drosophila / Hu human; RHD is the Rel homology domain; high values mean tight binding. The conditions noted are these: dsDNA, one strand shown.
Sequence “CCGATTAACATCACTAATTTCCCTGATGTTAATCGGGTCTTGATTCGCTTGACGCTGCTG” yielded a binding signal of 4.55 z-score.

“CCGATTAACATCAGGAATTCCCATGATGTTAATCGGGTCTTGATTCGCTTGACGCTGCTG” had a binding signal of 5.88 z-score.

The sequence “CCGATTAACATCAAAAATCCCTATGATGTTAATCGGGTCTTGATTCGCTTGACGCTGCTG” displayed a binding signal of 5.21 z-score. “CCGATTAACATCAAACCCCCCCATGATGTTAATCGGGTCTTGATTCGCTTGACGCTGCTG”: the binding signal is 4.78 z-score.

Sequence “CCGATTAACATCAGGGAGATTTGTGATGTTAATCGGGTCTTGATTCGCTTGACGCTGCTG” yielded a binding signal of 4.56 z-score. Sequence “CCGATTAACATCAGCCCCCCCCATGATGTTAATCGGGTCTTGATTCGCTTGACGCTGCTG” had a binding signal of 2.9 z-score. The figure for “CCGATTAACATCAAATCATCCCCTGATGTTAATCGGGTCTTGATTCGCTTGACGCTGCTG” is 5.38 z-score; for “CCGATTAACATCATGATGGGAAATGATGTTAATCGGGTCTTGATTCGCTTGACGCTGCTG” it is 2.84 z-score; for “CCGATTAACATCAGGGGGGGTCATGATGTTAATCGGGTCTTGATTCGCTTGACGCTGCTG” it is 2.96 z-score. The figure for “CCGATTAACATCAGGGGAACACATGATGTTAATCGGGTCTTGATTCGCTTGACGCTGCTG” is 5.02 z-score; for “CCGATTAACATCAATTTTTCCCATGATGTTAATCGGGTCTTGATTCGCTTGACGCTGCTG” it is 4.2 z-score; for “CCGATTAACATCAGGGACAAAAATGATGTTAATCGGGTCTTGATTCGCTTGACGCTGCTG” it is 3.15 z-score.

Regarding “CCGATTAACATCACAGGGAATTCTGATGTTAATCGGGTCTTGATTCGCTTGACGCTGCTG”, the binding signal came to 5.56 z-score.

“CCGATTAACATCACATTGTCCCCTGATGTTAATCGGGTCTTGATTCGCTTGACGCTGCTG” came in with a binding signal of 4.18 z-score.

These data come from PMC5700166.
